# According to PubChem BioAssay (EPA / NIEHS):
# Calls of active or inactive are those of the source. How the source made its calls: active means hit-call score of the fitted dose curve at least 0.9, where 1 is the maximum; inactive means score below 0.9.
# Assays:
# [1] = ATG_EGR_CIS: Attagene CIS-FACTORIAL HepG2 Assay for human Early Growth Response 1 (EGR1) (AID 2282938); conditions: HepG2 Attagene CIS-FACTORIAL EGR reporter mRNA; actives raise or lower the signal
# How it was run: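 HepG2, transient MRTU transfection (cis promoters), 24 h compound. RNA → RT (oligo-dT) → PCR → 6-FAM labelling → HpaI cut → CE fluorescence. Bidirectional fit, DMSO baseline.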
# [2] = ATG_M_19_CIS: Attagene CIS-FACTORIAL HepG2 Assay for M19 Transcription Factor (Internal Marker) (AID 2282939); conditions: HepG2 Attagene CIS-FACTORIAL M19 internal marker reporter; actives raise or lower the signal
# How it was run: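 Chemical-treated HepG2 (24 h) with MRTU constructs; reporter transcripts detected by fluorescent RT-PCR fragment analysis on capillary electrophoresis. Internal background marker, DMSO as baseline.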
# [3] = ATG_ERE_CIS: Attagene CIS-FACTORIAL HepG2 Assay for Estrogen Response Element (ERE) (AID 2282940); conditions: HepG2 ERE cis-reporter, Attagene RNA transcript; actives raise or lower the signal
# How it was run: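 Human liver cells (HepG2) bearing transiently transfected, promoter-regulated reporter units were exposed 24 h. Reporter mRNA induction was detected by capillary electrophoresis of labelled RT-PCR products and fitted bidirectionally to DMSO.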
# [4] = ATG_Ets_CIS: Attagene CIS-FACTORIAL HepG2 Assay for human Erythroblast Transformation Specific (ETS) (AID 2282941); conditions: HepG2 ETS cis-reporter transcription, actives raise or lower the signal
# How it was run: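 Human HepG2 hepatoma cells were transiently transfected with promoter-driven reporter constructs and treated for 24 hours. Reporter transcripts were quantified by RT-PCR with fluorescent primer extension; bidirectional curve fitting used DMSO as reference.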
# [5] = ATG_FoxO_CIS: Attagene CIS-FACTORIAL HepG2 Assay for human Forkhead box O (FoxO) (AID 2282943); conditions: HepG2 Attagene cis-reporter, FoxO element, mRNA; actives raise or lower the signal
# How it was run: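 HepG2 cells transiently transfected with cis-element-driven reporter units report endogenous FoxO activity. After 24 h chemical exposure, reporter mRNA quantified by RT-PCR, fluorescent labeling, HpaI digestion and capillary electrophoresis; bidirectional fit versus DMSO.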
# [6] = ATG_GATA_CIS: Attagene CIS-FACTORIAL HepG2 Assay for human GATA Binding Protein (AID 2282944); conditions: HepG2 GATA cis-element reporter, Attagene multiplex mRNA; actives raise or lower the signal
# How it was run: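 Transfected cis-reporter HepG2 cells were treated with chemicals for 24 hours. Total RNA was then converted to cDNA, amplified with reporter-specific primers and analysed by fluorescent capillary electrophoresis, using DMSO-treated wells as baseline.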
# [7] = ATG_GLI_CIS: Attagene CIS-FACTORIAL HepG2 Assay for human Zinc Finger Protein GLI1 (AID 2282945); conditions: HepG2, Attagene cis-factorial reporter mRNA, GLI element; actives raise or lower the signal
# How it was run: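 Transiently transfected HepG2 cells report endogenous transcription factor activity via cis-element-driven reporter units. After 24 h compound exposure, reporter mRNA was measured by RT-PCR with capillary electrophoresis; bidirectional fitting against DMSO baseline.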
# [8] = ATG_GRE_CIS: Attagene CIS-FACTORIAL HepG2 Assay for human Glucocorticoid Response Elements (GRE) (AID 2282947); conditions: HepG2 GRE cis-reporter, Attagene multiplex mRNA; actives raise or lower the signal
# How it was run: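 Endogenous transcription factor activity is read through cis-element reporter constructs transiently transfected into HepG2 cells. After 24 h treatment, labelled RT-PCR products are resolved by capillary electrophoresis; DMSO sets baseline for bidirectional curve fitting.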
# [9] = target: Bile acid receptor (Homo sapiens) (UniProt Q96RI1); experiment: ATG_IR1_CIS: Attagene CIS-FACTORIAL HepG2 Assay for human Nuclear Receptor Subfamily 1 Group H Member 4 (NR1H4), IR1 submotif (AID 2282946); conditions: IR1 reporter transcription, actives raise or lower the signal
# Sequence of Bile acid receptor (Homo sapiens) (Q96RI1 whole entry, looked up): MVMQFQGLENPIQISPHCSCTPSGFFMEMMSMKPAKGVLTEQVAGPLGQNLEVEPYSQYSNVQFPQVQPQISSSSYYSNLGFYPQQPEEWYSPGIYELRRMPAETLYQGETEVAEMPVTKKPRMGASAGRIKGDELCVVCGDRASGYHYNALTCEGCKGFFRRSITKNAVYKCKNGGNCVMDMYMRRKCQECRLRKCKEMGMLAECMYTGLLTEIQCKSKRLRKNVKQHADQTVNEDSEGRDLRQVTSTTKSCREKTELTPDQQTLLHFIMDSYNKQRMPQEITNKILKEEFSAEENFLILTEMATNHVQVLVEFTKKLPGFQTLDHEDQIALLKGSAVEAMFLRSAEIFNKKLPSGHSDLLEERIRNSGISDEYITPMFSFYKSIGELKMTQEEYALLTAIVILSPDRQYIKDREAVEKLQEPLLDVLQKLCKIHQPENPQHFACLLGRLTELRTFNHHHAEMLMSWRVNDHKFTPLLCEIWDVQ
# How it was run: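 HepG2 cells transiently transfected with multiple cis-promoter-driven reporter units to measure endogenous transcription factor activity; 24 h exposure. Reporter mRNA read by RT-PCR, FAM labelling, HpaI digestion and capillary electrophoresis. Bidirectional fit versus DMSO.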
# [10] = target: Hepatocyte nuclear factor 3-beta (Homo sapiens) (UniProt Q9Y261); experiment: ATG_FoxA2_CIS: Attagene CIS-FACTORIAL HepG2 Assay for human Forkhead box A2 (FOXA2) (AID 2282942); conditions: HepG2 cis-reporter transcription factor activity, 24 h; actives raise or lower the signal
# Sequence of Hepatocyte nuclear factor 3-beta (Homo sapiens) (Q9Y261 whole entry, looked up): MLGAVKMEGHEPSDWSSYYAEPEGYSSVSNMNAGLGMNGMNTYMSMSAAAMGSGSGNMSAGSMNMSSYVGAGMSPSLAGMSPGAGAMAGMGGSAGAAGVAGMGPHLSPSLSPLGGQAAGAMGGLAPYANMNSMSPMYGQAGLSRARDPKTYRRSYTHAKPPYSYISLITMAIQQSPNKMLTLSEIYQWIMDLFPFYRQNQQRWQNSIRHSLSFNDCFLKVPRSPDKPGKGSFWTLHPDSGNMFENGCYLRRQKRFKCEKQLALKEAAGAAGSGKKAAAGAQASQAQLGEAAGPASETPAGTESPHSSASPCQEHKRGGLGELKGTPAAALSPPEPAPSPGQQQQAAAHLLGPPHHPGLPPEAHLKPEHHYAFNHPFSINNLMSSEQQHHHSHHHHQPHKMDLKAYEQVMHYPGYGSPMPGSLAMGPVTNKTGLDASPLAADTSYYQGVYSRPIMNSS
# How it was run: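 Cells: HepG2, transient multiplex reporter transfection. Exposure 24 h. Detection: reporter-specific RT-PCR, fluorescent labelling, restriction digest, capillary electrophoresis. Analysis: bidirectional curve fit, DMSO as negative control.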
structure (smiles),measurement,setting,value
O=C(Cc1ccccc1)c1ccccc1,outcome,[1],inactive
same,outcome,[2],inactive
same,AC50,[3],24.9 µM (active)
same,outcome,[4],inactive
same,outcome,[5],inactive
same,outcome,[6],inactive
same,outcome,[7],inactive
same,outcome,[8],inactive
CC1CN1P(=O)(N1CC1C)N1CC1C (centres undefined),outcome,[1],inactive
same,outcome,[2],inactive
same,outcome,[3],inactive
same,outcome,[4],inactive
same,outcome,[5],inactive
same,outcome,[6],inactive
same,outcome,[7],inactive
C=C(C)C(=O)[O][Sn]([CH2]CCC)([CH2]CCC)[CH2]CCC,outcome,[1],inactive
same,outcome,[2],inactive
same,outcome,[3],inactive
same,outcome,[4],inactive
same,AC50,[5],0.665 µM (active)
same,outcome,[6],inactive
same,outcome,[7],inactive
same,outcome,[8],inactive
C[C@H]1O[C@@H](O[C@H]2[C@@H](O)C[C@H](O[C@H]3[C@@H](O)C[C@H](O[C@H]4CC[C@@]5(C)[C@H](CC[C@@H]6[C@@H]5CC[C@]5(C)[C@@H](C7=CC(=O)OC7)CC[C@]65O)C4)O[C@@H]3C)O[C@@H]2C)C[C@H](O)[C@@H]1O,AC50,[1],0.65 µM (active)
same,outcome,[2],inactive
same,outcome,[3],inactive
same,AC50,[4],0.0564 µM (active)
same,AC50,[5],0.472 µM (active)
same,AC50,[6],0.131 µM (active)
same,outcome,[7],inactive
same,outcome,[9],inactive
same,AC50,[8],0.123 µM (active)
O=Cc1cccc(Oc2ccccc2)c1,outcome,[1],inactive
same,outcome,[2],inactive
same,outcome,[3],inactive
same,outcome,[4],inactive
same,outcome,[10],inactive
same,outcome,[5],inactive
same,outcome,[6],inactive
same,outcome,[7],inactive
same,outcome,[8],inactive
CCC[CH2][Sn]([CH2]CCC)([CH2]CCC)[O]C(=O)c1ccccc1,outcome,[1],inactive
same,outcome,[2],inactive
same,AC50,[3],0.0334 µM (active)
same,outcome,[4],inactive
same,outcome,[10],inactive
same,outcome,[5],inactive
same,outcome,[6],inactive
same,outcome,[7],inactive
same,outcome,[8],inactive
O=C(CCl)CCl,AC50,[1],48.8 µM (active)
same,outcome,[2],inactive
same,outcome,[3],inactive
same,AC50,[4],39.1 µM (active)
same,outcome,[10],inactive
same,AC50,[5],46.3 µM (active)
same,outcome,[6],inactive
same,outcome,[7],inactive
same,AC50,[8],33.4 µM (active)
Oc1c(I)cc(I)cc1I,AC50,[1],71.1 µM (active)
same,outcome,[2],inactive
same,outcome,[3],inactive
same,outcome,[4],inactive
same,outcome,[10],inactive
same,AC50,[5],100 µM (active)
same,outcome,[6],inactive
same,AC50,[7],149 µM (active)
same,outcome,[8],inactive
COc1ccc(C=O)cc1,outcome,[1],inactive
same,outcome,[2],inactive
same,outcome,[3],inactive
same,outcome,[4],inactive
same,outcome,[5],inactive
same,outcome,[6],inactive
same,outcome,[7],inactive
same,outcome,[8],inactive
CNC(=O)O/N=C/C(C)(C)S(C)=O (centres undefined),outcome,[1],inactive
same,outcome,[2],inactive
same,AC50,[3],84.1 µM (active)
same,outcome,[4],inactive
same,outcome,[5],inactive
same,outcome,[6],inactive
same,outcome,[7],inactive
same,outcome,[8],inactive
C=CC(=O)N(C)C,outcome,[1],inactive
same,outcome,[2],inactive
same,outcome,[3],inactive
same,outcome,[4],inactive
same,outcome,[10],inactive
same,outcome,[5],inactive
same,outcome,[6],inactive
same,outcome,[8],inactive
O=C(c1ccccc1)C(Cl)Cl,AC50,[1],26.6 µM (active)
same,outcome,[2],inactive
same,outcome,[3],inactive
same,outcome,[4],inactive
same,outcome,[10],inactive
same,AC50,[5],26.4 µM (active)
same,outcome,[6],inactive
same,outcome,[7],inactive
same,outcome,[8],inactive
CCC(C)c1cccc(C(C)CC)c1O (centres undefined),outcome,[1],inactive
same,outcome,[2],inactive
same,outcome,[3],inactive
same,outcome,[4],inactive
same,outcome,[5],inactive
same,outcome,[6],inactive
same,outcome,[7],inactive
same,outcome,[9],inactive
C=CC(=O)OCCCCCC(C)C,outcome,[1],inactive
same,outcome,[2],inactive
same,outcome,[3],inactive
same,outcome,[4],inactive
same,outcome,[10],inactive
same,outcome,[5],inactive
same,outcome,[6],inactive
same,outcome,[9],inactive
ClCc1ccccn1,outcome,[1],inactive
same,outcome,[2],inactive
same,outcome,[3],inactive
same,outcome,[4],inactive
same,outcome,[10],inactive
same,outcome,[5],inactive
same,outcome,[6],inactive
same,outcome,[7],inactive
same,outcome,[8],inactive
Nc1ncc([N+](=O)[O-])s1,outcome,[1],inactive
same,outcome,[2],inactive
same,outcome,[3],inactive
same,outcome,[4],inactive
same,outcome,[10],inactive
same,outcome,[5],inactive
same,outcome,[6],inactive
same,outcome,[7],inactive
same,outcome,[8],inactive
OCc1ccco1,outcome,[1],inactive
same,outcome,[2],inactive
same,outcome,[3],inactive
same,outcome,[10],inactive
same,outcome,[5],inactive
same,outcome,[6],inactive
same,outcome,[7],inactive
CCC[CH2][Sn]([Cl])([Cl])[Cl],outcome,[1],inactive
same,outcome,[2],inactive
same,outcome,[3],inactive
same,outcome,[4],inactive
same,outcome,[5],inactive
same,outcome,[6],inactive
same,outcome,[7],inactive
same,outcome,[8],inactive
Nc1ccc(N=Nc2ccc(-c3ccc(N=Nc4c(S(=O)(=O)O)cc5cc(S(=O)(=O)O)c(N=Nc6ccccc6)c(O)c5c4N)cc3)cc2)c(N)c1,outcome,[1],inactive
same,outcome,[2],inactive
same,AC50,[3],24.8 µM (active)
same,outcome,[4],inactive
same,outcome,[10],inactive
same,outcome,[5],inactive
same,outcome,[6],inactive
same,outcome,[7],inactive
same,outcome,[8],inactive
COP(=S)(OC)Oc1c(Cl)cc(C)cc1Cl,outcome,[1],inactive
same,outcome,[2],inactive
same,AC50,[3],9.77 µM (active)
same,outcome,[4],inactive
same,outcome,[5],inactive
same,outcome,[6],inactive
same,outcome,[7],inactive
same,outcome,[8],inactive
CC(=O)C(Cl)C(=O)N(C)C (centres undefined),outcome,[1],inactive
same,outcome,[2],inactive
same,outcome,[3],inactive
same,AC50,[4],100 µM (active)
same,outcome,[10],inactive
same,outcome,[5],inactive
same,outcome,[6],inactive
same,outcome,[8],inactive
CCC(C)(C)c1ccc(O)c(C(C)(C)CC)c1,outcome,[1],inactive
same,outcome,[2],inactive
same,outcome,[3],inactive
same,outcome,[4],inactive
same,outcome,[5],inactive
same,outcome,[6],inactive
same,outcome,[8],inactive
Cc1ccc2ccccc2c1C,outcome,[1],inactive
same,outcome,[2],inactive
same,outcome,[3],inactive
same,outcome,[4],inactive
same,outcome,[10],inactive
same,outcome,[5],inactive
same,outcome,[6],inactive
same,outcome,[7],inactive
same,outcome,[8],inactive
CC(=O)c1cc(C(C)(C)C)cc2c1CCC2(C)C,AC50,[1],37.9 µM (active)
same,outcome,[2],inactive
same,outcome,[3],inactive
same,outcome,[4],inactive
same,outcome,[5],inactive
same,outcome,[6],inactive
same,AC50,[7],143 µM (active)
same,AC50,[8],73.9 µM (active)
O=C(Cl)c1ccc(Cl)cc1,outcome,[1],inactive
same,outcome,[2],inactive
same,outcome,[3],inactive
same,outcome,[4],inactive
same,outcome,[10],inactive
same,outcome,[5],inactive
same,outcome,[6],inactive
same,outcome,[8],inactive
Fc1ccc(C2(Cn3cncn3)OC2c2ccccc2Cl)cc1 (centres undefined),outcome,[1],inactive
same,outcome,[2],inactive
same,outcome,[3],inactive
same,outcome,[10],inactive
same,outcome,[5],inactive
same,outcome,[6],inactive
same,outcome,[7],inactive
same,outcome,[9],inactive
same,outcome,[8],inactive
COP(=S)(OC)Oc1ccc(S(=O)(=O)N(C)C)cc1,outcome,[1],inactive
same,outcome,[2],inactive
same,outcome,[3],inactive
same,outcome,[10],inactive
same,outcome,[5],inactive
same,outcome,[6],inactive
same,outcome,[7],inactive
same,outcome,[8],inactive
